Assay results published in PubChem BioAssay (NCI).
The panel holds about 79,000 compounds, 15% with a hit somewhere; the sample as a whole holds those more often. Activity calls are given as the source filed them. Rule as the data show it: active = growth inhibition above about 70%; inactive = the rest.

Key:
[1] = NCI Yeast Anticancer Drug Screen. Data for the rad50 strain (AID 155);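 also: 0% = growth of vehicle-only cultures of the same strain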; details: S. cerevisiae rad50 strain growth inhibition, stronger effect = higher value
Method in brief: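 Inhibition values express reduced yeast growth in compound-treated cultures relative to vehicle-treated controls.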

[2] = NCI Yeast Anticancer Drug Screen. Data for the mec2-1 strain (AID 157); details: S. cerevisiae mec2-1 strain, stronger effect = higher value
Method in brief: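 Growth inhibition is read against vehicle-treated controls after compound exposure of the mec2-1 yeast strain, which is defective in DNA damage repair or cell cycle control.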

[3] = NCI Yeast Anticancer Drug Screen. Data for the sgs1 mgt1 strain (AID 161);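 also: 0% = growth of cultures given vehicle only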; details: S. cerevisiae sgs1 mgt1 strain, stronger effect = higher value
Method in brief: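 Percent growth inhibition was derived by comparing compound-exposed mutant yeast with vehicle-exposed cultures. The strain carries alterations in DNA damage repair.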

[4] = NCI Yeast Anticancer Drug Screen. Data for the cln2 rad14 strain (AID 165);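 also: 0% = growth equal to vehicle treated cultures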; details: S. cerevisiae cln2 rad14 strain, stronger effect = higher value
Method in brief: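 Growth inhibition, relative to vehicle-treated controls, is the read-out. The test organism is a yeast strain with defined genetic alterations, cln2 rad14.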

[5] = NCI Yeast Anticancer Drug Screen. Data for the bub3 strain (AID 167); details: S. cerevisiae bub3 mutant strain, stronger effect = higher value
Method in brief: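 Steps: expose the mutant yeast strain to compound; grow alongside vehicle-treated cultures; measure growth; express inhibition against the vehicle cultures.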

[6] = NCI Yeast Anticancer Drug Screen. Data for the mlh1 rad18 strain (AID 175); details: S. cerevisiae mlh1 rad18 strain growth inhibition, stronger effect = higher value
Method in brief: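 Cells of a genetically altered yeast strain, deficient in DNA damage repair, were treated with compound. Their growth was then compared with that of vehicle-treated cultures to give inhibition.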

[7] = at 5.0 µM (retest, dose inferred, filed as 0.5)
[8] = at 50.0 µM (retest, dose inferred, filed as 5.0)

Measured: growth inhibition

Nc1cc2c(cc1/C=C(\C(=O)O)c1ccccc1)OCO2
inactive: [1]; [7] -1% | [1]; [8] -4% | [1]; at 50.0 µM 52.2% | [2]; [7] -11% | [2]; [8] -8% | [2]; at 50.0 µM -8.75% | [3]; [7] -5% | [3]; [8] -8% | [3]; at 50.0 µM 56% | [4]; [7] -4% | [4]; [8] 9% | [4]; at 50.0 µM -24.6% | [5]; [7] -6% | [5]; [8] 2% | [5]; at 50.0 µM -5.95% | [6]; [7] -3% | [6]; [8] -2% | [6]; at 50.0 µM 15.2%

CCOC(=O)CC(O)(CCc1ccccc1)c1ccccc1 (configuration not stated)
inactive: [1]; [7] -5% | [1]; [8] 6% | [1]; at 50.0 µM 25.4% | [2]; [7] 1% | [2]; [8] 2% | [2]; at 50.0 µM 54.8% | [3]; [7] -14% | [3]; [8] 22% | [3]; at 50.0 µM -2.1% | [4]; [7] -1% | [4]; [8] -14% | [4]; at 50.0 µM -18.2% | [5]; [7] 14% | [5]; [8] 40% | [5]; at 50.0 µM 21.1% | [6]; [7] -1% | [6]; [8] 45% | [6]; at 50.0 µM 9.95%

CN(C)CCCSc1c2ccccc2nc2cccc([N+](=O)[O-])c12
inactive: [1]; [7] 2% | [1]; [8] 10% | [1]; at 50.0 µM 3.65% | [2]; [7] 0% | [2]; [8] -1% | [2]; at 50.0 µM -9.4% | [3]; [7] -8% | [3]; [8] -3% | [3]; at 50.0 µM 7.5% | [4]; [7] 12% | [4]; [8] 18% | [4]; at 50.0 µM -47.8% | [5]; [7] 14% | [5]; [8] 8% | [5]; at 50.0 µM -43.5% | [6]; [7] 2% | [6]; [8] -5% | [6]; at 50.0 µM 20.6%

CC(=O)OC1CCC2(C)C(=CCC3C2CCC2(C)C3CC(C(N)=O)C2C(C)=O)C1 (configuration not stated)
inactive: [1]; [7] -2% | [1]; [8] 25% | [1]; at 50.0 µM 49% | [2]; [7] 1% | [2]; at 50.0 µM 14.6% | [3]; [7] 6% | [4]; [7] -3% | [4]; [8] 57% | [4]; at 50.0 µM 61.6% | [5]; [7] 9% | [5]; at 50.0 µM 7.4% | [6]; [7] -1% | [6]; at 50.0 µM 59.3%
active: [2]; [8] 79% | [3]; [8] 75% | [3]; at 50.0 µM 76.8% | [5]; [8] 97% | [6]; [8] 70%

O=C1CNC(=O)c2cc(Cl)ccc2N1
inactive: [1]; [7] 46% | [1]; [8] 45% | [1]; at 50.0 µM -8.75% | [2]; [7] 25% | [2]; [8] 32% | [2]; at 50.0 µM -26.1% | [3]; [7] 34% | [3]; [8] 44% | [3]; at 50.0 µM 8.6% | [4]; [7] 28% | [4]; [8] 29% | [4]; at 50.0 µM 13.9% | [5]; [7] 34% | [5]; [8] 67% | [5]; at 50.0 µM 40.1% | [6]; [7] 44% | [6]; [8] 42% | [6]; at 50.0 µM -2.1%

COc1ccccc1NC(=O)CC(=O)N1N=C(C)C(N=Nc2ccc(I)cc2)C1=O (configuration not stated)
active: [1]; at 50.0 µM 93% | [3]; at 50.0 µM 83.1% | [6]; at 50.0 µM 85.6%
inactive: [1]; [7] 5% | [1]; [8] 36% | [2]; [7] 6% | [2]; [8] 30% | [2]; at 50.0 µM 11.1% | [3]; [7] 6% | [3]; [8] 28% | [4]; [7] 2% | [4]; [8] 20% | [4]; at 50.0 µM -39.5% | [5]; [7] 5% | [5]; [8] 41% | [5]; at 50.0 µM 33% | [6]; [7] 2% | [6]; [8] 41%

Cc1ccc(-c2c3nc(c(-c4ccc(C)cc4)c4ccc([nH]4)c(-c4ccc(C)cc4)c4nc(c(-c5ccncc5)c5ccc2[nH]5)C=C4)C=C3)cc1.Cc1ccc(-c2c3nc(c(-c4ccc(C)cc4)c4ccc([nH]4)c(-c4ccc(C)cc4)c4nc(c(-c5ccncc5)c5ccc2[nH]5)C=C4)C=C3)cc1.O=S(=O)([O-])C(F)(F)F.[Pt+2].c1ccc([PH+](CCC[PH+](c2ccccc2)c2ccccc2)c2ccccc2)cc1
active: [3]; [8] 71%
inactive: [1]; [7] 19% | [1]; [8] 62% | [1]; at 50.0 µM 48.8% | [2]; [7] 13% | [2]; [8] 42% | [2]; at 50.0 µM 36.8% | [3]; [7] 13% | [3]; at 50.0 µM 50.4% | [4]; [7] 3% | [4]; [8] 45% | [4]; at 50.0 µM -44.6% | [5]; [7] 10% | [5]; [8] 63% | [5]; at 50.0 µM 38.8% | [6]; [7] 14% | [6]; [8] 60% | [6]; at 50.0 µM 68.5%

CC1(C)CCN(CCOC(=O)C(c2ccccc2)C2C=CCCC2)C1 (configuration not stated)
active: [3]; at 50.0 µM 77% | [4]; at 50.0 µM 73.7%
inactive: [1]; [7] -3% | [1]; [8] 46% | [1]; at 50.0 µM 64.2% | [2]; [7] 25% | [2]; [8] 50% | [2]; at 50.0 µM 56.6% | [3]; [7] 29% | [3]; [8] 69% | [4]; [7] 3% | [4]; [8] 32% | [5]; [7] 4% | [5]; [8] 26% | [5]; at 50.0 µM 69.8% | [6]; [7] 38% | [6]; [8] 65% | [6]; at 50.0 µM 70%

CCCCN(Cc1ccccc1)CC(O)c1cc2c(c3ccccc13)CCCC2 (configuration not stated)
active: [1]; [8] 85% | [1]; at 50.0 µM 95.9% | [2]; [8] 89% | [2]; at 50.0 µM 80% | [3]; [8] 95% | [3]; at 50.0 µM 93.2% | [4]; at 50.0 µM 92.2% | [5]; [8] 84% | [5]; at 50.0 µM 76.1% | [6]; [8] 92% | [6]; at 50.0 µM 92.8%
inactive: [1]; [7] -2% | [2]; [7] 9% | [3]; [7] 0% | [4]; [7] -7% | [4]; [8] 59% | [5]; [7] -7% | [6]; [7] 18%
